From the supplement of paper PMC6555819

What was measured:
Assay in all cases: PBM binding z-score (relative to random genomic background probes); higher = stronger binding; sequences stand for … in GC…GCGATTGACAGCGTAGAATGAAGG
[1] = tested on: FXR:RXRa (NR concentration 270 nM, RXRa partner concentration 90 nM)
How it was run: (§1)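 Binding z-scores were set against random background probes. The data came from custom Agilent 4×180K protein-binding microarrays carrying double-stranded probes with 34-nt variable regions, incubated 1 h with ligand-free nuclear receptor dimers. Partner-specific antibodies detected binding, and scanned fluorescence was regression-normalized.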

[2] = tested on: LXRa:RXRa (NR concentration 270 nM, RXRa partner concentration 90 nM)
How it was run: as §1

[3] = tested on: LXRa homodimer (NR concentration 270 nM)
How it was run: as §1

[4] = tested on: LXRb:RXRa (NR concentration 270 nM, RXRa partner concentration 90 nM)
How it was run: as §1

[5] = tested on: LXRb homodimer (NR concentration 270 nM)
How it was run: as §1

[6] = tested on: PPARa:RXRa (NR concentration 270 nM, RXRa partner concentration 90 nM)
How it was run: as §1

[7] = tested on: PPARg:RXRa (NR concentration 180 nM, RXRa partner concentration 90 nM)
How it was run: as §1

[8] = tested on: PPARg:RXRa 270nM:90nM, anti-RXR (NR concentration 270 nM, RXRa partner concentration 90 nM)
How it was run: as §1

[9] = tested on: PPARg:RXRa 30nM:10nM, anti-RXR (NR concentration 30 nM, RXRa partner concentration 10 nM)
How it was run: as §1

[10] = tested on: PPARg:RXRa 90nM:30nM, anti-RXR (NR concentration 90 nM, RXRa partner concentration 30 nM)
How it was run: as §1

Row | Sequence | PBM binding z-score [1] | PBM binding z-score [2] | PBM binding z-score [3] | PBM binding z-score [4] | PBM binding z-score [5] | PBM binding z-score [6] | PBM binding z-score [7] | PBM binding z-score [8] | PBM binding z-score [9] | PBM binding z-score [10]
1 | CCAGACAGGTGATAGGTAACTCAGTCTGGTACGC | -0.225 | -0.0796 | -0.151 | -0.0572 | -0.589 | 0.765 | 1.82 | 2.56 | 0.858 | 1.92
2 | TGAATGAGGATAAAGATCAGGGAACGTGGCGTCG | 0.0362 | -0.419 | -0.157 | -0.514 | -0.0964 | 1.03 | 1.87 | 3.78 | 2.17 | 3.5
3 | TAGCCTAGGTCATGGGCCACTATACCACGCGAAC | 4.16 | 3.63 | 0.886 | 2.81 | 0.0878 | 4.15 | 4.04 | 4.19 | 1.48 | 3.31
4 | GCAAACAGGTGAAACGCAGGTAACTCAGGGTGGC | -0.182 | -0.0525 | -0.463 | -0.425 | -0.88 | 0.919 | 0.672 | 0.158 | -0.786 | -0.33
5 | TCATATAGGTAAAGGTCAAAGTCGAACGATATGA | 6.53 | 6.13 | 4.7 | 5.5 | 2.62 | 6.15 | 7.64 | 6.9 | 6.04 | 7.15
6 | CGTCAAAGTTCAAGGAAACGTAACAGAAAGCAGC | 5.45 | 5.15 | 1.92 | 2.97 | 0.958 | 4.11 | 3.58 | 4.4 | 1.69 | 3.29
7 | TTAACAAGGTGAAGGTCGTTGATCCCTCTGTAGA | 2.23 | 1.78 | -0.258 | 1.35 | -0.562 | 2.91 | 2.42 | 3.09 | 1.5 | 2.65
8 | TCTTGTAGATCAATAGAGGTTAAGGAAGTGCGCT | 1.25 | 2.42 | 0.324 | 1.5 | -0.201 | 2.08 | 0.136 | 1.99 | 3.04 | 2.63
9 | ATCGAAAGGTCGACGATGTGAGTATACACCGTTT | 3.67 | 3.02 | -0.0144 | 2.55 | 0.246 | 4.4 | 2.46 | 2.71 | 0.896 | 1.84
10 | ATAGAAAGGTCGTGAGGTGAGTATACAGAAAGGC | 4.9 | 3.76 | 0.49 | 3.4 | 0.703 | 4.86 | 4.33 | 4.37 | 2.46 | 3.57
11 | CCTTACGGGTCACGAGGTGATAGCACGACGAGCG | 6.73 | 4.27 | -0.242 | 3.42 | -0.279 | 5.82 | 7.42 | 6.5 | 3.14 | 5.75
12 | ATCTCTAGGTAAAGATATTTCAGTGAATGCAAAT | 0.207 | 0.268 | 0.422 | 0.346 | 0.74 | 0.352 | 0.976 | 0.732 | 0.499 | 0.83
13 | CATACAGGCTCAGCTAGGCCAGAGTAGGGACGGC | -0.48 | -0.677 | -0.674 | -1.16 | -0.846 | -0.795 | 0.181 | -0.549 | -0.529 | -0.694
14 | ACTTACGGGTCAACGAGGTTATAGCCCGCGTATA | 6.28 | 4.99 | 0.779 | 4.32 | 0.557 | 5.47 | 4.98 | 5.37 | 2.01 | 4.01
15 | TCTCGGAGGACTCGAAGGTCAGAGCTTTCCAGAG | 0.838 | 0.984 | -0.429 | 0.814 | -1.14 | 1.46 | -0.316 | 1.24 | 2 | 1.38
16 | TCTTGTAGATCATAGGTTAAGAAAGCCGAAGCCT | 1.15 | 0.999 | -0.0576 | 0.991 | 0.0364 | 2.8 | 4.38 | 5.93 | 4.93 | 6.23
17 | ATATTTAGGTTAAGGGTCATTCAGGTTGGTTCGC | 5.26 | 4.78 | 3.91 | 4.61 | 3.14 | 6.38 | 11 | 9.52 | 9.42 | 10.5
18 | CCTCGGAGAACAGAAGGTCAGAGCTGTCCGCTTT | 1.13 | 1.7 | 0.757 | 1.3 | -0.0418 | 1.85 | -0.162 | 0.587 | -0.776 | 0.369
19 | TCTATTAGTTGAAGGGCACCCGACGAGTCCGTTT | 0.72 | 0.953 | 0.3 | 0.709 | 0.846 | 0.943 | 0.172 | 2 | 3.71 | 2.96
20 | TCGAGTAGGTTAGTCGGGGCATTCAGCCAACATA | -0.132 | -0.201 | -0.628 | 0.294 | -0.855 | 0.44 | -0.224 | 0.553 | 0.435 | 0.377
21 | CCTCGGAGGACAGCAGGAGGTCAGAGCTGCCAGA | 0.706 | 1.02 | 0.292 | 0.728 | -0.764 | 1.48 | -0.245 | -0.0312 | -1.08 | -0.248
22 | CGAACTAGGTCATTGACAGGACAGCGAATAGTAA | 4.04 | 2.83 | 0.577 | 1.84 | -0.147 | 4.83 | 7.35 | 6.29 | 3.94 | 5.75
23 | AGAATGAGATTATTAAGATCAGGGAATTGCGGTC | -1.55 | -0.864 | -0.323 | -0.702 | -0.452 | -0.715 | 0.449 | -0.292 | -0.0999 | -0.261
24 | TCTATTAGTTGATTAGGGAAACCGAAACAGCGGA | 0.843 | 0.826 | 0.343 | 0.602 | 0.852 | 0.623 | -0.0137 | 2.16 | 3.69 | 3.2
